What all share (assay): NCI-60 one-dose screen, 48 h (100 = growth as untreated, 0 = no growth, -100 = all killed)
What all share (settings): 10 µM unless noted

For assay [1], the system named is NCI-H23 lung.
Assay [2] has as its system NCI-H226 lung.
The subject of assay [3] is NCI-H322M lung.
The test system of assay [4] is HOP-62 NSCLC.
Assay [5] has as its system NCI-H460 lung.
Assay [6] deals with HOP-92 NSCLC.
In assay [7] the test system is NCI-H522 lung.
In assay [8] the test system is A549/ATCC NSCLC.
Assay [9] has as its system 786-0 renal.
Assay [10] relates to COLO 205 colon.
For assay [11], the system named is DU-145 prostate.
Assay [12] has as its system MALME-3M melanoma.
Assay [13] has as its system MDA-MB-231 breast.
Assay [14] relates to RXF 393 renal.
In assay [15] the test system is SF-268 CNS.
The subject of assay [16] is SF-295 CNS.
The subject of assay [17] is SF-539 CNS.
The subject of assay [18] is UACC-257 melanoma.
Assay [19] relates to M14 melanoma.

Structures are written as SMILES. Compounds without any hit were thinned out: in the full panel of roughly 83,000, 20% have a hit.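 Activity criterion: percent growth below 10, measured after cells in 96-well plates were exposed to a single compound concentration for 48 hours.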 Unmarked numbers belong to inactive results. The source made the active and inactive calls.

This note sets out measurements from PubChem BioAssay (NCI).

`CCn1cc(/C=C2\Oc3cc(OCC#N)ccc3C2=O)c2cc(OC)ccc21`: the growth was 41.6% in [1]; 86.4% in assay [2]; 49.3% in assay [3]; 36.6% in assay [4]; 8.51% (active) in [5]; 71.2% in assay [6]. The growth is 56.7% in assay [7]; 41.1% in [8]; 38.3% in [9]; 8.22% (active) in assay [10]; 20.4% in assay [11]; 93.4% in assay [12]. In addition, the growth in assay [13] was 45.2%; in assay [14] it was -11.3% (active); in assay [15], 55.9%; in assay [16], 16.7%; in [17] it was 3.56% (active); in [18], 65.1%. In assay [19], the growth is 22.8%.

On to `O=C(CNc1cccnc1)Nc1ccc(C(=O)/C=C/c2ccc(Cl)cc2)cc1`, for which the growth in assay [1] was 91.7%; in assay [2] it was 86.4%; in assay [3] it was 95.9%; in [4] it was 107%; in assay [5], 93.5%; in assay [6] it was 90.7%. The growth was 89.4% in assay [7]; 88.3% in assay [8]; 105% in [9]; 106% in [10]; 103% in assay [11]; 89.3% in assay [12]. Moreover, the growth in assay [13] is 77%; in [14], 98.8%; in [15], 91.4%; in assay [16], 93.9%; in assay [17], 99.6%; in assay [18], 105%. Further, the growth in assay [19] was 88.4%.

Consider `CC1=C2C(=C[C@@](C)(CO)[C@@H]2OC(=O)N(C)CCN(C)C(=O)OC(C)(C)C)C(=O)[C@](C)(O)C12CC2`, for which the growth was 11.8% in assay [1]; 106% in [2]; 59.7% in assay [3]; 9.97% (active) in assay [4]; 3.77% (active) in assay [5]; 8.11% (active) in assay [6]. The growth in assay [7] was 57.7%; in assay [8], 10.4%; in assay [9] it was 65.1%; in [10], 40.1%; in assay [11], 8.82% (active); in assay [12], 67.3%. Moreover, the growth in [13] was 48%; in [14] it was -57.3% (active); in assay [15] it was 4.84% (active); in assay [16], 5.06% (active); in [17], 57.9%; in assay [18] it was 100%. Moreover, the growth in assay [19] is 54.8%.

For the molecule `O=C(Nc1ccccc1Cl)c1c[nH]c(=O)c(-c2ccc(N3CCCOC4(CC4)C3)cc2)c1`, the growth in assay [1] is 46.9%; in [2], 50.9%; in [3] it was 78%; in assay [4], 69.7%; in assay [5], 63.8%; in assay [6] it was 70.4%. Further, the growth in assay [7] was 53.6%; in assay [8], 57.8%; in [9], 68.2%; in [10], 81.4%; in assay [11] it was 77.6%; in [12], 70%. Also, the growth in assay [13] is 77.7%; in [14], 81.2%; in assay [15], 69.8%; in [16], 55.3%; in assay [17], 76%; in assay [18] it was 38%. Besides, in [19], the growth is 74.9%.

Consider `COc1ccc(-c2coc3c(CO)c(O)ccc3c2=O)cc1`, for which the growth in assay [1] is 79.5%; in [2], 61.7%; in assay [3] it was 52.9%; in assay [4], 53%; in assay [5], 32.7%; in [6], 55.8%. Besides, the growth in [7] is 67.2%; in assay [8], 90.5%; in [9], 90.3%; in assay [10], 115%; in assay [11], 9.29% (active); in assay [12], 21.3%. For the same molecule, the growth in assay [13] is 25%; in [14] it was -27.4% (active); in assay [15], 22.2%; in [16] it was 23.1%; in assay [17], 47.9%; in assay [18] it was 90.3%. Also, the growth in assay [19] was 75.5%.

In the case of `Cc1ccc2oc(=O)cc(C3C(C#N)=C(N)Oc4c3ccc3ccccc43)c2c1` (stereo not drawn), the growth in [1] is 89.8%; in assay [2], 87.1%; in assay [3], 89.2%; in assay [4], 63.7%; in assay [5] it was 84.1%; in [6], 87.3%. Further, the growth in [7] is 48.6%; in [8], 71.1%; in assay [9], 81.3%; in assay [10], 70.3%; in [11], 96.3%; in [12], 95.5%. Also, the growth in assay [13] was 81.9%; in [14], 79.2%; in [15], 82.7%; in assay [16], 75.8%; in assay [17], 82.6%; in [18], 85.4%. Further, the growth in [19] is 61.5%.

As for `CCCOC(=O)c1ccc([N+](=O)[O-])o1`, the growth in [1] was 108%; in [2], 109%; in assay [3], 108%; in [4] it was 114%; in assay [5], 91.4%; in assay [6] it was 109%. The growth is 85.4% in [7]; 101% in assay [8]; 108% in assay [9]; 120% in assay [10]; 118% in assay [11]; 116% in assay [12]. The growth in assay [13] was 103%; in [14], 109%; in assay [15], 100%; in [16], 120%; in assay [17], 93.8%; in assay [18], 110%. The growth in assay [19] is 98.8%.
